{"source": "PubChem BioAssay AID504692", "about": "(The Scripps Research Institute Molecular Screening Center, 2011)", "note": "Several values for one entry are separate records, joined by “and”; a condition that tells them apart may be missing. Identical values can stand only once. The campaign covered roughly 340,000 compounds. About 2,000 (0.59%) were called active. No stated cut-off is given here; in the data, active means activation mostly above about 9.5% (no sharp cut-off); inactive means mostly below about 7.6%. The full list was thinned out, with actives kept by preference."}
{"biological_target": "5-hydroxytryptamine receptor 5A (Homo sapiens) (UniProt P47898)", "sequence (P47898 whole entry, looked up)": "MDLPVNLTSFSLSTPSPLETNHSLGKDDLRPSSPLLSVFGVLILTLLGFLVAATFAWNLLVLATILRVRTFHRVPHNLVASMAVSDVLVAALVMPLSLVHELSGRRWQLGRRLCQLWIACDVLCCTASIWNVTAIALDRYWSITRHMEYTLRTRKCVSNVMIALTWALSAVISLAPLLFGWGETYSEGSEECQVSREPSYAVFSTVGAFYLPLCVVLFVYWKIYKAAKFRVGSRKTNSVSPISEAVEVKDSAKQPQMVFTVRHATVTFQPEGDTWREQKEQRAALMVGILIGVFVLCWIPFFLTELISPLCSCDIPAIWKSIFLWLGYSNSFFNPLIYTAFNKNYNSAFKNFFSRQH", "experiment": "activation of human 5-HT5A receptor – cell-based, luminescence, full-deck HTS, counter-screen for OPRM1-OPRD1 heterodimer agonist project, primary screen (AID 504692);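 further: 0% = cells with vehicle only and 100% = reference agonist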", "details": "HTR5A agonist assay, at 9.3 µM, hits give high values"}
{"smiles": "COC1C(O)C(C)OC(OC2CCC3(C=O)C(CCC4C3CCC3(C)C(C5=CC(=O)OC5)CCC43O)C2)C1O", "note": "(stereo not given)", "activation": "20% (active)"}
{"smiles": "CCOP(=O)(OCC)C(O)c1ccc(OC)cc1OC", "note": "(stereo not given)", "activation": "-1.32% (inactive)"}
{"smiles": "O=C(Cc1ccccc1)N1CCN(C2CCCCCC2)CC1", "activation": "1.91% (inactive)"}
{"smiles": "COc1ccc(S(=O)(=O)NCc2ccc(C(=O)N3CCC4(CC3)OCCO4)cc2)cc1", "activation": "3.27% (inactive)"}
{"smiles": "C[C@]12CC[C@H](O)C[C@H]1CC[C@@H]1C2CC[C@]2(C)[C@@H](C3=CC(=O)OC3)[C@@H](O)C[C@]12O", "note": "(stereo not given in full)", "activation": "16.5% (inactive)"}
{"smiles": "CCCCCCCCCCCCn1ccc(=N)cc1", "activation": "14.5% (active)"}
{"smiles": "COC(=O)C(O)(c1ccc(NC(=O)c2ccco2)c(OC)c1)C(F)(F)F", "note": "(stereo not given)", "activation": "-2.39% (inactive)"}
{"smiles": "Oc1ccc2c3c1OC1[C@H](O)CC[C@@]4(O)[C@@H](C2)N(CC2CC2)CC[C@]314", "note": "(stereo not given in full)", "activation": "2.68% (inactive) and -1.51% (inactive)"}
{"smiles": "CN(C)C(=O)Oc1cc(=O)n2c3c(cccc13)CCC2", "activation": "2.56% (inactive)"}
{"smiles": "Cc1cc(C(=O)OCC(=O)Nc2c(F)cccc2F)c(C)n1C1CC1", "activation": "-0.58% (inactive)"}
{"smiles": "Cc1ccc(-c2cc(C(=O)N3CCC4(CC3)OCCO4)no2)cc1", "activation": "1.14% (inactive)"}
{"smiles": "CC(C)Oc1cccc(C(=O)C2CCCN(C3CCOCC3)C2)c1", "note": "(stereo not given)", "activation": "3.38% (inactive)"}
{"smiles": "CCOC(=O)c1c(C)c(C(=O)N2CCC3(CC2)OCCO3)c(C)n1CC", "activation": "10.3% (active)"}
{"smiles": "C/C=C/CC1(CC)C(=O)NC(=S)NC1=O", "activation": "0.5% (inactive)"}
{"smiles": "CC[N+](CC)(CC)CCCCCCCCCC[N+](CC)(CC)CC", "activation": "2.35% (inactive)"}
